# From paper PMC7862700, “An all-to-all approach to the identification of sequence-specific readers for epigenetic DNA modifications on cytosine”
# Legend:
# Assay in all cases: DAPPL (digital affinity profiling via proximity ligation, sequencing); 10 mM Tris-HCl pH 7.5, 50 mM NaCl, 1 mM DTT, 4% glycerol, room temperature, 30 min; GST-TFs on glutathione beads, 16-mer random dsDNA library, 0.1% formaldehyde crosslink after washing; high values mean tight binding
# [1] = molecular target: T1, FLI1 (Homo sapiens, UniProt Q01543 1-452); conditions: protein: recombinant; tags: N-terminal GST; dsDNA, one strand shown
# T1 sequence: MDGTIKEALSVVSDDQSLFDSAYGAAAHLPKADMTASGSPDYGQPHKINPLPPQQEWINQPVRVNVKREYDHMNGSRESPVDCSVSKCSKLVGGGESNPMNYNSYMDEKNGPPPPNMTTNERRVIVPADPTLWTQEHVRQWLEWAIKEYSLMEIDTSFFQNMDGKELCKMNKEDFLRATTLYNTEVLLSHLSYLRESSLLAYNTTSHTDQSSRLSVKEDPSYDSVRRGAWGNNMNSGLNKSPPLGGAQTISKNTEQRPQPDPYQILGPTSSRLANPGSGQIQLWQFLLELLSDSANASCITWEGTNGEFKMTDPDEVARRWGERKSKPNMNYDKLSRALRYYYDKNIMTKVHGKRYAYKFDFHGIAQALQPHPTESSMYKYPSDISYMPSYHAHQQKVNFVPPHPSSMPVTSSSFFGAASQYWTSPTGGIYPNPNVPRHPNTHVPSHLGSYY
# Outline: (§1)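 After expression in yeast as GST fusions, human transcription factors were bound to glutathione beads, DNA-barcoded and mixed with a tag-only sample. The pools were incubated with 200 nmole of a 16-mer random double-stranded DNA library in Tris/NaCl/DTT/glycerol buffer (30 min, room temperature), washed and crosslinked with 0.1% formaldehyde. Proximity ligation with BsaI/T4 ligase ran for 1 h at 37 °C, before PCR amplification and sequencing on an Illumina NextSeq500. Binding signal is a hexamer's read frequency for a factor divided by its frequency for the tag-only sample.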
# [2] = molecular target: T2, ELK1 (Homo sapiens, UniProt P19419 1-428); conditions: protein: recombinant; tags: N-terminal GST; dsDNA, one strand shown
# T2 sequence: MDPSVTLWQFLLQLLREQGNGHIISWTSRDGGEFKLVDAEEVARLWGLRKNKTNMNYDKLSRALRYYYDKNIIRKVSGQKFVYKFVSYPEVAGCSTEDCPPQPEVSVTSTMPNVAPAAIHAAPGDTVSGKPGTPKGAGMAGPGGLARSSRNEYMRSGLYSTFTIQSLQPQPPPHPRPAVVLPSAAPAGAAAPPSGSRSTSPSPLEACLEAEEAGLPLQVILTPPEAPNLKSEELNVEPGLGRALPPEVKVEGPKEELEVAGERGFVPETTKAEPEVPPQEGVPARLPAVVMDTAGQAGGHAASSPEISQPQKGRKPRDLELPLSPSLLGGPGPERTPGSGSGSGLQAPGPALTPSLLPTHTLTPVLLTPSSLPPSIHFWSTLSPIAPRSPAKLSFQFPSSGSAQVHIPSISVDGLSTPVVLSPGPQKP
# Outline: as §1
# [3] = molecular target: T3, GABPA (Homo sapiens, UniProt Q06546 1-454); conditions: protein: recombinant; tags: N-terminal GST; dsDNA, one strand shown
# T3 sequence: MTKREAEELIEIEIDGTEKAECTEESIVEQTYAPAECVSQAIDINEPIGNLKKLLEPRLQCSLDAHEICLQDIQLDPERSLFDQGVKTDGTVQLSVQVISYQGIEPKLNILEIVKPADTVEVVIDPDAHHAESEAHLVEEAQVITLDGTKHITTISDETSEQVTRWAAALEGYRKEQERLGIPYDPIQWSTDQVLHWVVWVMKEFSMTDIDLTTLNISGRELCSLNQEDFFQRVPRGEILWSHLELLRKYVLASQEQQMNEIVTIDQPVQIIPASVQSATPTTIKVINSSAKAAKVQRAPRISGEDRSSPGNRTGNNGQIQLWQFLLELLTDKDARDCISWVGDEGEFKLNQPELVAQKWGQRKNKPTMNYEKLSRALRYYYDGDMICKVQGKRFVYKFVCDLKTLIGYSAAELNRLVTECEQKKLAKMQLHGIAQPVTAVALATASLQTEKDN
# Outline: as §1
# [4] = molecular target: T4, ERG (Homo sapiens, UniProt P11308 1-479); conditions: protein: recombinant; tags: N-terminal GST; dsDNA, one strand shown
# T4 sequence: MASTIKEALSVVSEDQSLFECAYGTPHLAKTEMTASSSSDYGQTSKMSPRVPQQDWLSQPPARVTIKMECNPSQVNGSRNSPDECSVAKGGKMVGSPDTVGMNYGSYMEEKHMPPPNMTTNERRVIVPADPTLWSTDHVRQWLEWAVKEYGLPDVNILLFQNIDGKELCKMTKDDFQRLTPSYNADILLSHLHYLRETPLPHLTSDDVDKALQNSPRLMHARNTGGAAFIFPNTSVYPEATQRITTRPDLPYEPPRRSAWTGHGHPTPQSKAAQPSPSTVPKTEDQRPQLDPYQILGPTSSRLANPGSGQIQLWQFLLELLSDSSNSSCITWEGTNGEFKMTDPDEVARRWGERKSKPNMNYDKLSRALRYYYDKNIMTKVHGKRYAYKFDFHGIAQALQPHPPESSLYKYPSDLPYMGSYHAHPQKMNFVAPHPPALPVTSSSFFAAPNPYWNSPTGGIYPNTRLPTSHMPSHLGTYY
# Outline: as §1
# [5] = molecular target: ELF1 (Homo sapiens, UniProt P32519 1-619); conditions: protein: recombinant; tags: N-terminal GST; dsDNA, one strand shown
# Chain of ELF1 (P32519 whole entry): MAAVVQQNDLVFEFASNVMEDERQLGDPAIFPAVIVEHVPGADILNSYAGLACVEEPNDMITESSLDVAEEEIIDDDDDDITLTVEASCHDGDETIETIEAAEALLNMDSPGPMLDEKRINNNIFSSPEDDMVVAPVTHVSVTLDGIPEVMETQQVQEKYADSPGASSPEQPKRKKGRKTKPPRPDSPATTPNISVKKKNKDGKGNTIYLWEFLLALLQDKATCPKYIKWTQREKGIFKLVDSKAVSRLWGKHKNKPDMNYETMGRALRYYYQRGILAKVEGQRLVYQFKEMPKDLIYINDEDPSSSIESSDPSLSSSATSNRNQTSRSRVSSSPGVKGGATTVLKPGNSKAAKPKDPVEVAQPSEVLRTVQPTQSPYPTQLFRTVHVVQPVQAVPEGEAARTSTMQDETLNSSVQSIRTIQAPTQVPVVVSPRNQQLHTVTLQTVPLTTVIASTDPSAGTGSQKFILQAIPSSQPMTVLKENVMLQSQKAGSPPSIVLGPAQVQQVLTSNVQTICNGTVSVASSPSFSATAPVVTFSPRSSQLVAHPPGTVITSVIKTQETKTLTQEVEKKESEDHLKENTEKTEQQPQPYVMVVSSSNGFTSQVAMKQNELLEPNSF
# Outline: as §1
# [6] = molecular target: T5, EHF (Homo sapiens, UniProt Q9NZC4 1-300); conditions: protein: recombinant; tags: N-terminal GST; dsDNA, one strand shown
# T5 sequence: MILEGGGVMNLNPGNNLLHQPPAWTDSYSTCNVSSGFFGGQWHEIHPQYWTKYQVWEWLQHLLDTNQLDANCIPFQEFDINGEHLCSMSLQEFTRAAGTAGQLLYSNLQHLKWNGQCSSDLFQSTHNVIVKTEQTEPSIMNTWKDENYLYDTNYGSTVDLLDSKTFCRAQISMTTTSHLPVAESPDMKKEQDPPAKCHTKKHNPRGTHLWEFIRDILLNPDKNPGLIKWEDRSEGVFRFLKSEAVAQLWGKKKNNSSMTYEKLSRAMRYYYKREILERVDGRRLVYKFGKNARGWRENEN
# Outline: as §1
# [7] = molecular target: SPI1 (Homo sapiens, UniProt P17947 1-270); conditions: protein: recombinant; tags: N-terminal GST; dsDNA, one strand shown
# Outline: as §1
# [8] = molecular target: SPIB (Homo sapiens, UniProt Q01892 1-262); conditions: protein: recombinant; tags: N-terminal GST; dsDNA, one strand shown
# Chain of SPIB (Q01892 whole entry): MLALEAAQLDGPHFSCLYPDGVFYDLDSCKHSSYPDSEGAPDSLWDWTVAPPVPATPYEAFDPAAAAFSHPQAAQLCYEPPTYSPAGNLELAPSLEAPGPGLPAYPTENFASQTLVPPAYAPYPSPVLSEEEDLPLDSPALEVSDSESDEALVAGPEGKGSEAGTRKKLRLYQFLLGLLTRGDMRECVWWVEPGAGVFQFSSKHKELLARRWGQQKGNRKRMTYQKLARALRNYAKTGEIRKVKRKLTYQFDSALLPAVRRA
# Outline: as §1
# [9] = molecular target: T6, ELK3 (Homo sapiens, UniProt P41970 1-407); conditions: protein: recombinant; tags: N-terminal GST; dsDNA, one strand shown
# T6 sequence: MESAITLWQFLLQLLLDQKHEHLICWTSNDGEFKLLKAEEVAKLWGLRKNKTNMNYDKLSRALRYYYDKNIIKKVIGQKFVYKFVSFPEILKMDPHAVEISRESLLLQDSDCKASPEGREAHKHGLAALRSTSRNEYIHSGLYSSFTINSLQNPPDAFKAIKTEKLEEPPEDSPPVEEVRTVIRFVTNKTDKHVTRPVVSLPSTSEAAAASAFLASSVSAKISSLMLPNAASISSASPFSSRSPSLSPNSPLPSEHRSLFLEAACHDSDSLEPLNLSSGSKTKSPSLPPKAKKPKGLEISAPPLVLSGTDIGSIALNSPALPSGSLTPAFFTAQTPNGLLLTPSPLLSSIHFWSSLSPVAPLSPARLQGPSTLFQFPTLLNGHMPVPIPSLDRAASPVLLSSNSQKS
# Outline: as §1
# [10] = molecular target: T7, FEV (Homo sapiens, UniProt Q99581 1-238); conditions: protein: recombinant; tags: N-terminal GST; dsDNA, one strand shown
# T7 sequence: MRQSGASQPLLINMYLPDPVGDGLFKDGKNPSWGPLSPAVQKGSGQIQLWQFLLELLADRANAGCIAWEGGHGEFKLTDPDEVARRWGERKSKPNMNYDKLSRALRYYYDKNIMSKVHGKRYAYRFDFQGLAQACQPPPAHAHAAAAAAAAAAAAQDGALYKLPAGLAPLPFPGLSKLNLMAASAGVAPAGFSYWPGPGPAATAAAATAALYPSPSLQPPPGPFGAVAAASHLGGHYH
# Outline: as §1
# [11] = molecular target: ETV5 (Homo sapiens, UniProt P41161 1-510); conditions: protein: recombinant; tags: N-terminal GST; dsDNA, one strand shown
# Chain of ETV5 (P41161 whole entry): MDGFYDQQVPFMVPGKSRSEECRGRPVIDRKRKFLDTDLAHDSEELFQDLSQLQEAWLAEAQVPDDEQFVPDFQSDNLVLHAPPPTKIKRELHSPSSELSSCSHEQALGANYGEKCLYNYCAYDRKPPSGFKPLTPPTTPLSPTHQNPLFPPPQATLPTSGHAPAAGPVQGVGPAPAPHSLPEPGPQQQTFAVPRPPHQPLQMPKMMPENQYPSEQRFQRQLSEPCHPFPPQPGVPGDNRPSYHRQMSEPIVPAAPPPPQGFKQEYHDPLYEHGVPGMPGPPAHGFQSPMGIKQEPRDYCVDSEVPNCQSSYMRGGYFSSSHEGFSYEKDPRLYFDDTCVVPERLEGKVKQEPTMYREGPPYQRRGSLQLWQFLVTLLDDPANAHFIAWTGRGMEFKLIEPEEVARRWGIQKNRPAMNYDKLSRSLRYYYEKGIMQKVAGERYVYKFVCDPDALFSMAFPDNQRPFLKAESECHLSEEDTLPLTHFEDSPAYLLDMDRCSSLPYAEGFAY
# Outline: as §1
# [12] = molecular target: HSF1 (Homo sapiens, UniProt Q00613 1-529); conditions: protein: recombinant; tags: N-terminal GST; chain copies: 3; dsDNA, one strand shown
# Chain of HSF1 (Q00613 whole entry): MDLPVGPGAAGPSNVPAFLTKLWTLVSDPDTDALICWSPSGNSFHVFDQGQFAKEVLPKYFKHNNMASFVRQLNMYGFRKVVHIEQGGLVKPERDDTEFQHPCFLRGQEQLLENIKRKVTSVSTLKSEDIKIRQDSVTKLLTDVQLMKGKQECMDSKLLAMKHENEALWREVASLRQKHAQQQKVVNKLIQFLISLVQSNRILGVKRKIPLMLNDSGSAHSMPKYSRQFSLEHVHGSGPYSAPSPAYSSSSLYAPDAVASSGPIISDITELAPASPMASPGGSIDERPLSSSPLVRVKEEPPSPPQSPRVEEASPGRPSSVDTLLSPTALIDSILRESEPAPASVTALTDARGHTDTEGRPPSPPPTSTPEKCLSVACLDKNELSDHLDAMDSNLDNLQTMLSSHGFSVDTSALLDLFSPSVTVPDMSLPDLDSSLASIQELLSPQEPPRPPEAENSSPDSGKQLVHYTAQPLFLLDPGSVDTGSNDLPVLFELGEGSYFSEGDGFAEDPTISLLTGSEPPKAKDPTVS
# Outline: as §1
# [13] = molecular target: T8, SPIC (Homo sapiens, UniProt Q8N5J4 1-248); conditions: protein: recombinant; tags: N-terminal GST; dsDNA, one strand shown
# T8 sequence: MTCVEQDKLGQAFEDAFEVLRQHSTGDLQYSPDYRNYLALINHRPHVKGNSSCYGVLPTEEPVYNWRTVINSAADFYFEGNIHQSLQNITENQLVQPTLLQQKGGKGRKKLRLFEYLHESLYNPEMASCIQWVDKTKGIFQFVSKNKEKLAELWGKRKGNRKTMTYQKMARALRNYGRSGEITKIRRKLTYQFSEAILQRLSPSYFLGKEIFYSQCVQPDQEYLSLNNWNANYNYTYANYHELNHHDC
# Outline: as §1
# [14] = molecular target: ELF4 (Homo sapiens, UniProt Q99607 1-663); conditions: protein: recombinant; tags: N-terminal GST; dsDNA, one strand shown
# Chain of ELF4 (Q99607 whole entry): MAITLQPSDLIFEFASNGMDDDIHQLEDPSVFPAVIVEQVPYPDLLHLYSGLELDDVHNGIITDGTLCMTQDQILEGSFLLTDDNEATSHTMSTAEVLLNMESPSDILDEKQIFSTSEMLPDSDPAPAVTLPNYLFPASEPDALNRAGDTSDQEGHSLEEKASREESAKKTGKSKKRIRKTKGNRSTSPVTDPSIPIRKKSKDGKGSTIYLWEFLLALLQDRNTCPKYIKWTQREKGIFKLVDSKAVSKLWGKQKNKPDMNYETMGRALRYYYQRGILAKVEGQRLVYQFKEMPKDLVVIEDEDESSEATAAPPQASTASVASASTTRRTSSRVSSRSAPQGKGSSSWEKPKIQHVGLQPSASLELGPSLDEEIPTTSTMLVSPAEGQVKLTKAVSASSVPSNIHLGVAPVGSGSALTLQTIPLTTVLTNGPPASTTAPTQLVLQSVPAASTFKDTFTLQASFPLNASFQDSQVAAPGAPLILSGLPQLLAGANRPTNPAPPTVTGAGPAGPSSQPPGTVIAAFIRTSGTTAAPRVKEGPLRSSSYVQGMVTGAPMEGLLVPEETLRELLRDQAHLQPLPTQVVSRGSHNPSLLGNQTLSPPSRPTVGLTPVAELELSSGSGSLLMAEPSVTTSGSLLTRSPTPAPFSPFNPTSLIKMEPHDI
# Outline: as §1
# [15] = molecular target: T9, ELK4 (Homo sapiens, UniProt P28324-2 1-405); conditions: protein: recombinant; tags: N-terminal GST; dsDNA, one strand shown
# T9 sequence: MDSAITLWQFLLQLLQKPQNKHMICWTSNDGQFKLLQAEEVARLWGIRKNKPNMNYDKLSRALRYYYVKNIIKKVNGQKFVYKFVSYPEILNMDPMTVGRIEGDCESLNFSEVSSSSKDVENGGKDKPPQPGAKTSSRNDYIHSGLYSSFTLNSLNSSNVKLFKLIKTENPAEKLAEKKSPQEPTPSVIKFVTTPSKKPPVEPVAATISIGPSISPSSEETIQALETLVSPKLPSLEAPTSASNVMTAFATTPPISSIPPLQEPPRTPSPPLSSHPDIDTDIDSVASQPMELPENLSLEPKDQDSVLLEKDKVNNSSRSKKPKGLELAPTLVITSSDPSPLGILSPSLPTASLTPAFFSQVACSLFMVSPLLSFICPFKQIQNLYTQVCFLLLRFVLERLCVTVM
# Outline: as §1
# [16] = molecular target: T10, ETV2 (Homo sapiens, UniProt O00321 1-342); conditions: protein: recombinant; tags: N-terminal GST; dsDNA, one strand shown
# T10 sequence: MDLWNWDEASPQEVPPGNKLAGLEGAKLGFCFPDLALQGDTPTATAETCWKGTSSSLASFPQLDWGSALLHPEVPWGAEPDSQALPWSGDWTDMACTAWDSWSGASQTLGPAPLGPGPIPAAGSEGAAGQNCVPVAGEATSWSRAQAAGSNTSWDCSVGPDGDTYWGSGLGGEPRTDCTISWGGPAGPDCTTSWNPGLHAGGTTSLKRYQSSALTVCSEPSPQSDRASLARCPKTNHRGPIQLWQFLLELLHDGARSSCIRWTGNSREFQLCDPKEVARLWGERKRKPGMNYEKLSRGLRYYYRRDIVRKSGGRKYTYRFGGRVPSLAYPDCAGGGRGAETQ
# Outline: as §1
# [17] = molecular target: T11, ELF3 (Homo sapiens, UniProt P78545 1-371); conditions: protein: recombinant; tags: N-terminal GST; dsDNA, one strand shown
# T11 sequence: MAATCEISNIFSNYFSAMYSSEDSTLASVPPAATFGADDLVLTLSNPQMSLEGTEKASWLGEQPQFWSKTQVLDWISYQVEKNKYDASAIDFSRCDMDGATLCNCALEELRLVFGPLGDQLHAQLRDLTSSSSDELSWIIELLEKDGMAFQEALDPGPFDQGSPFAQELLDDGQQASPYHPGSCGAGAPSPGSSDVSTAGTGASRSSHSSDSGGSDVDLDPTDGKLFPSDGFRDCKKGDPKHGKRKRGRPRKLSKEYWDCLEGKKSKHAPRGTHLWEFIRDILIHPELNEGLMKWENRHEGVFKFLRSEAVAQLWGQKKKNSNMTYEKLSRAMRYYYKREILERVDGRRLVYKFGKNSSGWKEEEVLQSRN
# Outline: as §1
# [18] = molecular target: CRX (Homo sapiens, UniProt O43186 1-299); conditions: protein: recombinant; tags: N-terminal GST; dsDNA, one strand shown
# Chain of CRX (O43186 whole entry): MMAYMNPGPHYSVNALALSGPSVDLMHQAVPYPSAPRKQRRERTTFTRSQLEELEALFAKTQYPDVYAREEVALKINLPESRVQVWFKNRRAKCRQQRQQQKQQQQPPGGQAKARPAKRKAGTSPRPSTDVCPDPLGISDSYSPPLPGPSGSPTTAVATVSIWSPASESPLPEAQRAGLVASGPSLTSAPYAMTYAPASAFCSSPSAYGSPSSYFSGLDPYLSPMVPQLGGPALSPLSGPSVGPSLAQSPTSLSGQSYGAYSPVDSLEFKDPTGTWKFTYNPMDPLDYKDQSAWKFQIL
# Outline: as §1
# [19] = molecular target: ETV1 (Homo sapiens, UniProt P50549 1-477); conditions: protein: recombinant; tags: N-terminal GST; dsDNA, one strand shown
# Chain of ETV1 (P50549 whole entry): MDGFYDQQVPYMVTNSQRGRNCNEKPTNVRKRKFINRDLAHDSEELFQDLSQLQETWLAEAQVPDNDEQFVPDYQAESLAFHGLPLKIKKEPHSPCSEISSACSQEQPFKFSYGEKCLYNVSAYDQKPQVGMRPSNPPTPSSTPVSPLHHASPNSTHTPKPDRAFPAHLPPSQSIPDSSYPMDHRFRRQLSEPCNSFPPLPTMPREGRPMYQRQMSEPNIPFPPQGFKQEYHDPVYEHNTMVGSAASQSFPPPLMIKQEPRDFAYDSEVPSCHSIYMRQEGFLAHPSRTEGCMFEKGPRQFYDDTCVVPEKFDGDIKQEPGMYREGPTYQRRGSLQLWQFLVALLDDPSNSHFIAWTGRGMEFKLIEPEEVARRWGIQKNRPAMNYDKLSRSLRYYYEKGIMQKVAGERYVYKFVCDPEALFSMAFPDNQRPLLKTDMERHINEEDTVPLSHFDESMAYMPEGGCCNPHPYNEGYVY
# Outline: as §1
sequence,measurement,setting,value
AGTAAT,binding signal,[1],"1.02 fold enrichment (6-mer frequency, TF over GST control)"
same,binding signal,[2],"1.1 fold enrichment (6-mer frequency, TF over GST control)"
same,binding signal,[3],"1.16 fold enrichment (6-mer frequency, TF over GST control)"
same,binding signal,[4],"1.09 fold enrichment (6-mer frequency, TF over GST control)"
same,binding signal,[5],"1.12 fold enrichment (6-mer frequency, TF over GST control)"
same,binding signal,[6],"1.19 fold enrichment (6-mer frequency, TF over GST control)"
same,binding signal,[7],"1.17 fold enrichment (6-mer frequency, TF over GST control)"
same,binding signal,[8],"1.1 fold enrichment (6-mer frequency, TF over GST control)"
same,binding signal,[9],"1.12 fold enrichment (6-mer frequency, TF over GST control)"
same,binding signal,[10],"1.05 fold enrichment (6-mer frequency, TF over GST control)"
same,binding signal,[11],"1.12 fold enrichment (6-mer frequency, TF over GST control)"
same,binding signal,[12],"1.3 fold enrichment (6-mer frequency, TF over GST control)"
same,binding signal,[13],"1.12 fold enrichment (6-mer frequency, TF over GST control)"
same,binding signal,[14],"1.1 fold enrichment (6-mer frequency, TF over GST control)"
same,binding signal,[15],"1.08 fold enrichment (6-mer frequency, TF over GST control)"
same,binding signal,[16],"1.24 fold enrichment (6-mer frequency, TF over GST control)"
same,binding signal,[17],"1.08 fold enrichment (6-mer frequency, TF over GST control)"
same,binding signal,[18],"1.61 fold enrichment (6-mer frequency, TF over GST control)"
same,binding signal,[19],"1.06 fold enrichment (6-mer frequency, TF over GST control)"
